Data on 40 compounds can be found in PubChem BioAssay (NCI).

Where “and” joins values, the source holds several entries; their conditions need not be identical. Equal entries are not always repeated. About 83,000 compounds went through this panel and 20% of them were active in at least one assay; those are over-represented in the sample as a whole.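 Assay: single dose, 48 h. Readout: percent growth (0 = no net growth; negative = cell death). Active: <10.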 Calls of active or inactive are those of the source.

This assay concerns SR leukemia. Kind of assay: NCI-60 one-dose screen, 48 h (100 = growth as untreated, 0 = no growth, -100 = all killed). Conditions: 10 µM. The method, then:
Growth inhibition of the SR human tumor cell line is measured as a screen for anti-cancer activity. Cells are grown in 96 well plates and exposed to the test compound for 48 hours. Compounds are tested at a single concentration, which is 10^-5 M for most compounds. The reported endpoint is percent growth (GI% or GIPRCNT), where numbers from 0 - 100% represent growth inhibition, and numbers from -100% - 0 represent cell death. For example, a value of 40 represents 60% growth inhibition. A value of 0 means no net growth occurred over the course of the experiment. A value of -40 indicates 40% of cells at the beginning of the experiment died by the end of the experiment. A value of -100 means all cells are dead at the end of the experiment.
NCI-60 Human Tumor Cell Lines Screen was performed using the standard one-dose NCI protocol, which is described in more detail at https://dtp.cancer.gov/discovery_development/nci-60/default.htm.
Compounds with GIPRCNT values below 10 were considered active. Activity score was based on GIPRCNT using the following formula: […]
Score is 0 for GIPRCNT values of 100 or above, 50 for GIPRCNT values of 0, and 100 for GIPRCNT values of -100.
`COc1cc(/C=C/[N+](=O)[O-])cc(Br)c1OC`: the growth is -5.8% (active).
As to `Oc1c(I)cc(I)cc1I`, the growth is 101% (inactive).
As for `O=[N+]([O-])/C=C/c1ccc([N+](=O)[O-])cc1`, the figure is 3.64% (active) and 20.5% (inactive); as for `Cc1ccc(NC(=O)CBr)cc1`, 89.5% (inactive); as for `S=C=NCCc1ccccc1`, 6.81% (active).
The value for `NC(=O)c1cc([N+](=O)[O-])c(Cl)c([N+](=O)[O-])c1` was -3.5% (active); that for `[O-][n+]1ccccc1S` was 7.55% (active); that for `CC(Cc1ccc2c(c1)OCO2)NN` (stereo not given) was 91.6% (inactive).
As to `CC/C(=C/c1ccc(OC)cc1OC)[N+](=O)[O-]`, the growth was 2.47% (active).
As for `C=C1C(=O)O[C@@H]2C[C@@H](C)[C@@H]3C=CC(=O)[C@@]3(C)[C@@H](O)[C@H]12`, the figure is -11.7% (active); as for `O=C1C=Cc2ccccc2C1=O`, 61.8% (inactive).
As for `COc1cc(/C=C\[N+](=O)[O-])ccc1O`, the figure is 8.06% (active) and 40% (inactive); as for `CS(=N)(=O)CCC(N)C(=O)O` (stereo not given), 99.9% (inactive); as for `COc1ccc(/C=C(\C)[N+](=O)[O-])cc1OC`, -17.4% (active).
The value for `Cc1cc([N+](=O)[O-])c2ccccc2[n+]1[O-]` was -10.2% (active) and -21.8% (active); that for `COC1CC2C=C(C)/C=C/C=C/C(=O)NC(c3ccccc3)C/C=C/CCC(O)CC(=O)C2=C1O` (stereo not given) was 2.86% (active).
In the case of `COC(C(=O)C(O)C(C)O)C1Cc2cc3cc(OC4CC(OC(C)=O)C(OC5CC(O)C(OC)C(C)O5)C(C)O4)cc(O)c3c(O)c2C(=O)C1OC1CC(OC2CC(OC3CC(C)(O)C(OC(=O)C(C)C)C(C)O3)C(O)C(C)O2)C(O)C(C)O1` (stereo not given), the growth was -23.4% (active).
As for `[Cl][Hg][c]1ccc2ccccc2c1`, the growth is -38% (active).
For `CC/C(=C/c1ccc(OC)cc1)[N+](=O)[O-]`, the growth is 1.84% (active).
As for `COc1cc2c(c(OC)c1OC)-c1ccc(O)c(=O)cc1[C@@H](NC(C)=O)CC2`, the figure is 30.1% (inactive); as for `O=C(CCl)Nc1ccc(Cl)cc1`, 29.6% (inactive); as for `C[C@@H]1C[C@@H]([C@H](O)CC2CC(=O)NC(=O)C2)C(=O)[C@@H](C)C1`, 13.8% (inactive).
The value for `Oc1c(Cl)cc(Cl)c2ccccc12.[Cu+2]` was 31.4% (inactive); that for `ClCc1ccc2ccccc2n1` was 88.2% (inactive); that for `CN(C)CC1(N)C(=O)NC(=O)NC1=O` was 101% (inactive).
The value for `CC(C)c1cc([N+](=O)[O-])cc([N+](=O)[O-])c1O` was 94.3% (inactive); that for `O=[N+]([O-])c1ccc(Br)c([N+](=O)[O-])c1` was 21.8% (inactive).
Turning to `COc1cc2c(cc1OC)C13CCN4CC5=CCOC6CC(=O)N2C1C6C5CC43` (stereo not given), the growth is 82% (inactive).
As for `COc1ccc(/C=C\[N+](=O)[O-])cc1OC`, the figure is 16.6% (inactive) and -16.1% (active).
As for `COc1cc(/C=C/[N+](=O)[O-])cc(OC)c1OC`, the figure is -17.7% (active); as for `[Cl][Hg][c]1ccc(Cl)s1`, -17.1% (active).
For the compound `Cc1cc(C(C)(C)c2ccc(O)c(C)c2)ccc1O`, the growth is 92.2% (inactive).
The value for `COc1ccc2c(ccc3oc([N+](=O)[O-])cc32)c1` was -9.5% (active).
As for `Cc1ccc(C(=O)C2C(c3ccccc3)N2C2CCCCC2)cc1` (stereo not given), the figure is 94.4% (inactive) and 97.4% (inactive); as for `O=c1[nH]c2ccccc2n1C1CCN(CCCC(c2ccc(F)cc2)c2ccc(F)cc2)CC1`, -50.8% (active) and -35.4% (active).
For the compound `CC(C)C1(NC(=O)C2CC3c4cccc5[nH]cc(c45)CC3N(C)C2)OC2(O)C3CCCN3C(=O)C(Cc3ccccc3)N2C1=O` (stereo not given), the growth was 87.8% (inactive).
`O=[N+]([O-])/C=C/c1ccc(Cl)cc1[N+](=O)[O-]`: the growth was 4.94% (active).
On to `N#CCc1ccccc1`, for which the growth is 104% (inactive).
The value for `COc1cc([C@@H]2c3cc4c(c(O)c3C[C@H]3COC(=O)[C@@H]32)OCO4)cc(OC)c1OC` was -3.92% (active); that for `CC(=O)Nc1c2sscc-2n(C)c1=O` was -27.4% (active).
